HT1080NT lethal = kills 2HG-producing HT-1080-NT fibrosarcoma cells; Potency, µM (titrated, usually from 46.1 µM), most hits filed as cytotoxic; actives 1.6% (n = 360,000); HT-1080-NT fibrosarcoma viability, CellTiter-Glo ATP luminescence, 48 h;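 further: NT is the 2HG producing partner of a matched IDH1 knockdown line; nearly all actives have a fitted effect of over 55% in size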
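Fibrosarcoma NT cells, 750 per well in 5% FBS RPMI, were exposed to compound for 48 hours. Viability: CellTiter-Glo luminescence.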
KB-V1 cytotox = kills drug-selected multidrug resistant KB-V1 cells; AID 1347076; actives 3.4% (n = 400,000); KB-V1 MDR cells viability, CellTiter-Glo, 72 h; Potency, µM (highest dose often 46.1 µM), usual class: cytotoxic; further: nearly all actives have a fitted effect of over 60% in size
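Compound-treated KB-V1 multidrug-resistant cells, 72 h, 37 degrees C; viability by CellTiter-Glo. Fitted qHTS curves give the values.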
TDP1 cell CPT = DT40-hTDP1 cell growth loss with CPT | chicken DT40 Tdp1-/-;hTDP1 cells + 20 nM CPT, ATP luminescence, 48 h | Potency, µM (top dose mostly 46.2 µM), hits mostly inhibitors | actives 12% (n = 420,000) | AID 686979; further: nearly all actives have a fitted effect of over 55% in size
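Cell growth measured by CellTiter-Glo luminescence after a minimum 48 h, 37 C compound exposure with 20 nM CPT in Tdp1-knockout DT40 cells stably expressing hTDP1, seeded 400/well; qHTS titration format.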
DT40 TDP1 no CPT = qHTS for Inhibitors of human tyrosyl-DNA phosphodiesterase 1 (TDP1): qHTS in cells in absence of CPT. AID 686978, 2013. actives 15% (n = 420,000). DT40 Tdp1-/- hTDP1 cells, no CPT, ATP luminescence, 48 h. Potency, µM (titrated, usually from 46.2 µM), usual class: inhibitors; further: nearly all actives have a fitted effect of over 55% in size
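DT40 Tdp1-/-;hTDP1 cells, no CPT (DMSO vehicle only), 400 cells/well; compounds pin-transferred; ≥48 hr, 37 °C; CellTiter-Glo 30 min RT dark, luminescence read.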
KB-3-1 cytotox = kills parental KB-3-1 adenocarcinoma cells; Potency, µM (highest dose often 46.1 µM), usual class: cytotoxic; actives 1.4% (n = 400,000); KB-3-1 viability, CellTiter-Glo ATP luminescence, 72 h; further: nearly all actives have a fitted effect of over 60% in size
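Using CellTiter-Glo luminescence, growth of non-resistant KB-3-1 adenocarcinoma cells is assessed 72 h after pin-tool compound addition at 37 °C. Normalized responses across the concentration series yield fitted curves.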
HT1080 IDH1KD tx = kills HT-1080 cells with IDH1 knockdown; Potency, µM (highest dose often 46.1 µM), usual class: cytotoxic; actives 2% (n = 360,000); HT-1080 IDH1 knockdown viability, ATP luminescence, 48 h
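IDH1KD HT-1080 cells, 750/well, RPMI + 5% FBS; compound pinned after 2 h settling; 48 h, 37 °C; CellTiter-Glo luminescence; % activity normalised to DMSO and no-cell wells; curves fitted, classed by r2 and efficacy.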
Numbers stand for hits; n = inactive; u = inconclusive; x = no result given; ! = not confirmed by another sample. Rows were chosen to be rich in hits. Some 19% of all compounds tested hit in one or more screens of this group. The call rests on the fitted dose curve; in most records, active means well fitted curve in the direction sought with a large enough effect; inconclusive means small, poorly fitted or top-dose-only effect, or another doubt; inactive means no such curve, though single readings can be large; an effect the other way counts as inactive or inconclusive.

SMILES | HT1080NT lethal | KB-V1 cytotox | TDP1 cell CPT | DT40 TDP1 no CPT | KB-3-1 cytotox | HT1080 IDH1KD tx
Cc1cc(=O)oc2cc(OCC(=O)Nc3c(C(C)C)cccc3C(C)C)ccc12 | x | n | u | 13µM | n | x
O=C(Cn1c(=O)c2sccc2n(Cc2cccc([N+](=O)[O-])c2)c1=O)NCCc1ccccc1 | n | 8.2µM | u | u | n | u
CCCOc1ccccc1C(=O)N(Cc1ccc(C)o1)C1CCS(=O)(=O)C1 (stereo unspecified) | n | n | n | u | n | n
CC1=C(C(=O)Nc2ccccc2C(=O)N2CCC(C)CC2)SCCO1 | n | n | n | n | n | n
COc1ccc(NC(=S)Nc2ccccc2SC)c(OC)c1 | n | n | n | u | n | n
O=S(=O)(NNc1cccc(Cl)n1)c1ccc(Cl)cc1 | n | u | n | n | n | n
NC(CO)c1csc(NC(=O)Nc2ccccc2Cc2ccccc2)n1 (stereo unspecified) | n | n | u | u | n | n
CCCSCCCNC(=O)C1CCN(c2nn3cc(-c4ccc(F)cc4)nc3s2)CC1 | x | n | 5.17µM | u | n | x
O=C(Nc1ccsc1C(=O)O)c1ccccc1Cl | n | n | n | n | n | n
Cc1cc(C)nc(SCCn2c(N3CCOCC3)nc3c2c(=O)[nH]c(=O)n3C)n1 | n | n | n | n | n | n
Cc1ccc(S(=O)(=O)c2c(Nc3cc(F)ccc3F)sc(C(=O)c3ccc(F)cc3)c2N)cc1 | x | u | 21µM | 16µM | u | x
CC1CCN(CC(=O)Nc2cccc(Cl)c2)CC1 | n | n | u | n | n | n
COc1ccc(NC(=S)N2CCN(c3ccc4c(c3)C3CCN(C(=O)OCc5ccccc5)C4C3)CC2)c(OC)c1 (stereo unspecified) | n | u | 7.31µM | 5.17µM | n | n
O=C(NCCN1CCN(c2ccccc2)CC1)c1cccn2c(=O)c3ccccc3nc12 | n | u | u | 18µM | n | n
N#C/C(=C\c1cccnc1)C(=O)Nc1ccccc1[N+](=O)[O-] | n | n | u | n | n | n
C=CCN(C(=O)c1cccc(N2C(=O)C3CC=CC(C)C3C2=O)c1)c1ccccc1 (stereo unspecified) | n | u | u | 4.61µM | n | n
CC(C)C[C@H]1CNC(=S)N1CC1CCN(CCCC2CCCCC2)CC1 | n | n | 18.4µM | u | n | n
CN(C)C(=O)CCc1ccc2c3c([nH]c2c1)[C@]1(CCc2ccccc2)[C@@H](C(=O)N2CCCCC2)C[C@H](CC(=O)NCc2cccc(C(F)(F)F)c2)C(=O)N1CC3 | n | n | u | 21µM | u | n
COc1ccc2[nH]c3c(c2c1)CCN1C(=O)C(CC(=O)NCc2ccco2)C[C@H](C(=O)N2CCOCC2)[C@@]31C (stereo partly specified) | n | n | n | n | n | n
O=C(CNc1cccc2ccccc12)N/N=C/c1cccc(Oc2ccccc2)c1 | u | n | u | 26µM | n | u
Cc1ccc2c(CN3CCN(c4ccc(Cl)c(Cl)c4)CC3)cc(=O)oc2c1 | n | n | u | u | n | n
CCOc1ccccc1NC(=O)Cn1nnc2sc3c(c2c1=O)CCC(C(C)(C)C)C3 (stereo unspecified) | x | n | 15µM | 5.2µM | n | x
Cc1ccccc1CNC(=O)c1ccc(-n2c(C)cc3c2CCCC3)cc1 | x | n | u | u | n | x
CCC(C)N1CCN(S(=O)(=O)Cc2ccccc2)CC1 (stereo unspecified) | u | n | n | n | n | n
COc1ccc(-c2cc(N)n(S(=O)(=O)c3c(F)c(F)c(F)c(F)c3F)n2)cc1OC | 7.08µM | 9.2µM | 0.184µM | 0.82µM | 10.3µM | 3.98µM
SMILES | HT1080NT lethal | KB-V1 cytotox | TDP1 cell CPT | DT40 TDP1 no CPT | KB-3-1 cytotox | HT1080 IDH1KD tx
Cc1ccc2[nH]c(CN3CCC(CO)(CC4CCCCO4)CC3)c(C)c2c1 (stereo unspecified) | u | u | u | u | n | 13µM
Cc1ccc(CN2CCN(C3CCNCC3)C(=O)C2=O)cc1 | x | n | n | n | n | x
CC(C)(C)C1CCc2onc(C(=O)O)c2C1 (stereo unspecified) | n | n | n | n | n | n
CCN(C(=O)C1=COCCO1)c1nc2c(C)cccc2s1 | n | n | n | n | n | n
Cc1ccc(NC(=O)Cn2c(=O)c3cccn3c3ccccc32)c(C)c1 | n | n | n | n | n | n
O=C(Cc1ccc(NC(=O)C2CCN(C(=O)C3CCCCC3)CC2)cc1)Nc1ccc(C(=O)N2CCOCC2)cc1 | n | n | n | n | n | n
CCOc1cc2c(cc1O)CCC1C2CCC2(C)C(O)CCC12 (stereo unspecified) | u | u | 0.26µM | 0.21µM | u | u
CCc1ccc(N/C(N)=N/c2nc(CSc3ncccn3)cc(=O)[nH]2)cc1 | n | n | u | 13µM | u | n
CC(=O)Nc1ccc(NC(=O)c2cc(C3CC3)nc3c2cnn3C(C)C)cc1 | n | n | 29µM | u | n | n
O=C(Cn1c(NCCO)nc2ccccc21)Nc1ccc2c(c1)OCCCO2 | n | n | n | n | n | n
COc1cc2c(NC3CCN(C)CC3)nc(N3CCCN(C)CC3)nc2cc1OCC1CCCCN1 (stereo unspecified) | x | n | 11.2µM | u | u | x
CCOc1ccccc1NC(=O)CSC1=Nc2ccccc2C2=NC(CC(=O)NCc3ccc4c(c3)OCO4)C(=O)N12 (stereo unspecified) | x | n | u | 23µM | n | x
NC(=O)N/N=C/c1ccc2cccc(OCc3ccccc3)c2n1 | n | n | n | u | n | n
CCCN(CC(=O)Nc1ccccc1OC)C(=O)CN1C(=O)NC(C)(C)C1=O | n | n | n | n | n | n
Cc1cc(C)c(NC(=O)CSc2nc(C)cc(C)c2C#N)c(C)c1 | x | n | x | x | n | x
N#Cc1ccc(C(=O)N2CCCCC2c2cc(C(=O)Nc3ccc4c(c3)OCO4)no2)cc1 (stereo unspecified) | u | n | u | 23µM | n | n
O=C1CC(N2CCN(Cc3ccccc3)CC2)C(=O)N1 (stereo unspecified) | n | n | n | n | n | n
Cc1ccccc1-c1nnc(-c2ccc(Cl)cc2)o1 | n | n | n | n | n | n
CNc1ccccc1C(C)(C)c1cc(-c2cccc(OC)c2)no1 | n | n | 4.6µM | 5.2µM | u | u
CCc1ccc(CNC(=O)c2ccc(NC(=O)N3CC(C)Sc4ccccc43)cc2)cc1 (stereo unspecified) | x | n | 10.3µM | 9.2µM | n | x
CC(=O)c1ccc(NC(=O)C(C)OC(=O)c2ccc(NS(=O)(=O)c3ccc(F)c(F)c3)cc2)cc1 (stereo unspecified) | n | n | n | n | n | n
Nc1ncccc1OCc1ccc(Cl)c(Cl)c1 | n | n | u | 26µM | u | n
CC(=O)[O][Al][O]C(C)=O | x | x | n | n | x | x
CCC(C(=O)c1ccc2ncccc2c1)c1ccccc1 (stereo unspecified) | n | u | 14.6µM | 16.4µM | n | n
O=S(=O)(CCN1CCCCC1)Oc1ccc(Cl)cc1Cl | n | n | n | n | n | n
CCOC(=O)C(C)Sc1nnc(-c2ccccc2O)n1-c1ccc(C)cc1 (stereo unspecified) | n | n | n | u | n | n
Cc1c(C(=O)NCCSCc2c(F)cccc2Cl)cnn1-c1ccc(F)cc1 | n | n | u | 25.9µM | n | n

Screening results as filed in PubChem BioAssay.
